# Experimental data from PubChem BioAssay (EPA / NIEHS).
# Values joined by “and” are separate entries in the source; they are usually repeats but may differ in a detail not shown here. Identical values can stand only once. Where a structure was tested more than once in an assay, its records may differ in their call. Active and inactive are the calls of the source. Rule for the calls: active = hit-call score of the fitted dose curve at least 0.9, where 1 is the maximum; inactive = score below 0.9.
# Read-out: Interleukin-1 alpha (IL1a), IL1A (gene 3552)
# Assay: BSK_BE3C_IL1a: BioMAP Diversity Plus: BE3C Assay for Interleukin-1 alpha (IL1a) Biomarker Activity (AID 2283016)
# Conditions: primary human bronchial epithelial cells; actives raise or lower the signal
# Method in brief: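 Human primary bronchial epithelial cells (BE3C system) were dosed with compound and IL-1a measured by ELISA 24 h later. Activity was fitted bidirectionally against DMSO baseline; cytotoxicity was tracked in parallel cultures by SRB total-protein staining.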
Structure (SMILES),outcome,AC50
O=C(O)C(F)(F)C(F)(F)C(F)(F)C(F)(F)C(F)(F)C(F)(F)C(F)(F)C(F)(F)C(F)(F)C(F)(F)C(F)(F)C(F)(F)F,inactive,
O=S(=O)(O)C(F)(F)C(F)(F)C(F)(F)C(F)(F)C(F)(F)C(F)(F)C(F)(F)F,inactive,
FC(F)(F)C(F)(F)C(F)(F)C(F)(F)CCI,inactive,
O=C(O)C(F)(F)C(F)(F)C(F)(F)C(F)(F)C(F)(F)C(F)(F)C(F)(F)C(F)(F)Cl,,25.1 µM (active) and 23.6 µM (active)
Cc1ccc(S(=O)(=O)OCC(F)(F)C(F)(F)C(F)(F)C(F)(F)C(F)(F)C(F)F)cc1,inactive,44.8 µM (active)
FC(F)(F)C(F)(F)C(F)(F)CI,inactive,
O=C(O)C(F)(F)C(F)(F)C(F)(F)C(F)(F)F,inactive,
Nc1ccc([N+](=O)[O-])cc1O,inactive,
FC(F)(F)C(F)(F)C(F)(F)C(F)(F)C(F)(F)CCI,inactive,
O=C(O)C(F)(F)C(F)(F)C(F)(F)C(F)(F)C(F)(F)C(F)(F)C(F)(F)C(F)(F)C(F)(F)C(F)(F)C(F)(F)C(F)(F)C(F)(F)F,inactive,
CCCCCCCCCCCCCCCC[N+](C)(C)Cc1ccccc1,,8.81 µM (active)
OCC(F)(F)C(F)(F)C(F)(F)F,inactive,
O=C(O)C(F)(F)C(F)(F)F,inactive,
CCc1c(Br)c(Br)c(Br)c(Br)c1Br,inactive,
O=C(O)C(F)(OC(F)(F)C(F)(OC(F)(F)C(F)(F)C(F)(F)F)C(F)(F)F)C(F)(F)F (configuration not stated),inactive,
Oc1ccc(Nc2ccccc2)cc1,,13.4 µM (active)
